The values below come from PubChem BioAssay (NCI).

Several values for one entry are separate records, joined by “and”; a condition that tells them apart may be missing. Equal entries are not always repeated. The panel holds about 83,000 compounds, 20% with a hit somewhere; the sample as a whole holds those more often.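 Negative percent growth values reflect cell death: -40 means 40% of the cells present at the start died, and -100 means all died.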 Unmarked numbers belong to inactive results. Activity calls are given as the source filed them. How the source made its calls: active means growth percent below 10; inactive means the rest.

Assay in all cases: NCI-60 one-dose screen, 48 h (100 = growth as untreated, 0 = no growth, -100 = all killed)
In one assay the test system is NCI-H226 lung. The settings on record: 10 µM.
A further assay deals with NCI-H322M lung. The settings on record: 10 µM.
The next assay deals with HOP-62 NSCLC. The following applies: 10 µM.
In a further assay the test system is NCI-H460 lung. The following applies: 10 µM.
For another assay, the system named is A549/ATCC NSCLC. The following applies: 10 µM.
In another assay the test system is COLO 205 colon. The following applies: 10 µM.
In another assay the test system is DU-145 prostate. The settings on record: 10 µM.
The subject of the next assay is SF-268 CNS. The following applies: 10 µM.
A further assay concerns SF-295 CNS. The settings on record: 10 µM.
The next assay has as its system SF-539 CNS. The settings on record: 10 µM.
The subject of another assay is HCT-15 colon. The following applies: 10 µM.
A further assay has as its system HT29 colon. The settings on record: 10 µM.
The test system of another assay is SNB-75 CNS. The settings on record: 10 µM.
Another assay concerns SNB-19 CNS. The settings on record: 10 µM.
In another assay the test system is U251 CNS. The settings on record: 10 µM.
Another assay has as its system PC-3 prostate. The following applies: 10 µM.
For another assay, the system named is EKVX NSCLC. The following applies: 10 µM.
The subject of the next assay is UO-31 renal. The settings on record: 10 µM.
The next assay concerns ACHN renal. The settings on record: 10 µM.
For a further assay, the system named is HL-60(TB) leukemia. The following applies: 10 µM unless noted.

In the case of `COc1cccc2c1cc([N+](=O)[O-])c1c(C(=O)O)cc3c(c12)OCO3`, the growth in the assay with NCI-H226 lung was 104%; in the assay with NCI-H322M lung it was 115%; in the assay on HOP-62 NSCLC, 113%; with NCI-H460 lung, 105%; with A549/ATCC NSCLC, 100%; with COLO 205 colon, 18.1%. Moreover, the growth with DU-145 prostate is 112%; with SF-268 CNS, 108%; in the assay with SF-295 CNS, 101%; in the assay on SF-539 CNS, 106%; with HCT-15 colon, 99.9%; in the assay with HT29 colon, 0.133% (active). Besides, the growth was 96.2% in the assay with SNB-75 CNS; 102% in the assay on SNB-19 CNS; 103% in the assay on U251 CNS; 95.6% with PC-3 prostate; 97% with EKVX NSCLC; 85.1% in the assay on UO-31 renal. The growth with ACHN renal was 101%; in the assay on HL-60(TB) leukemia, 105%.

Take `CC(C)(O)/C=C/C(=O)[C@](C)(O)[C@H]1[C@H](O)C[C@@]2(C)[C@H]3CC=C4[C@@H](C[C@H](O)C(=O)C4(C)C)[C@]3(C)C(=O)C[C@]12C`: the growth was 12.7% in the assay on NCI-H226 lung; 32.3% in the assay with NCI-H322M lung; 5.78% (active) with HOP-62 NSCLC; 15.6% in the assay with NCI-H460 lung; 10.1% in the assay with A549/ATCC NSCLC; 34.3% with COLO 205 colon. Also, the growth was 14% in the assay on DU-145 prostate; -3.28% (active) in the assay on SF-268 CNS; 7.51% (active) with SF-295 CNS; -31.5% (active) with SF-539 CNS; 7.53% (active) in the assay on HCT-15 colon; 3.2% (active) in the assay on HT29 colon. In addition, the growth with SNB-75 CNS was -39.4% (active); with SNB-19 CNS, 8.14% (active); in the assay with U251 CNS, 0.229% (active); in the assay on PC-3 prostate it was 11.4%; with EKVX NSCLC it was 18.4%; in the assay with UO-31 renal, -52.7% (active). Moreover, the values for the growth in the assay on ACHN renal and in the assay on HL-60(TB) leukemia were -1.68% (active) and -3.29% (active), respectively.

Regarding `CCCCCCCCCC(=O)N[C@@](C)(CC)C(=O)N1CCC[C@H]1C(=O)N[C@@H](CC(C)C)C(=O)N[C@@](C)(CC)C(=O)N[C@@H](CCC(N)=O)C(=O)N[C@H](CCC(N)=O)C(=O)NC(C)(C)C(=O)NC(C)(C)C(=O)N[C@@H](CCC(N)=O)C(=O)N[C@H](CC(C)C)C(=O)N[C@H](CO)CC(C)C`, the growth with NCI-H226 lung was -71.9% (active) and -72.7% (active); in the assay on NCI-H322M lung, -94.9% (active) and -60.9% (active); in the assay with HOP-62 NSCLC, -74.3% (active) and -67.3% (active); in the assay on NCI-H460 lung it was -77.3% (active) and -76.8% (active); in the assay with A549/ATCC NSCLC, -48.6% (active) and -38% (active); in the assay on COLO 205 colon, -63.2% (active) and -52.1% (active). For the same compound, the growth in the assay on DU-145 prostate is -99.1% (active) and -81.9% (active); with SF-268 CNS it was -80.5% (active) and -64.9% (active); in the assay on SF-295 CNS it was -91.7% (active) and -90.9% (active); with SF-539 CNS, -97.2% (active) and -100% (active); in the assay on HCT-15 colon, -77.8% (active) and -78.1% (active); in the assay with HT29 colon, -40.3% (active) and -67.2% (active). Moreover, the growth with SNB-75 CNS is -90.8% (active) and -96.3% (active); in the assay with SNB-19 CNS, -93.9% (active) and -99.6% (active); in the assay on U251 CNS, -75.9% (active) and -77.1% (active); in the assay on PC-3 prostate, -87.2% (active) and -63.7% (active); in the assay with EKVX NSCLC, -86.7% (active) and -89.1% (active); in the assay on UO-31 renal it was -96.4% (active) and -89.3% (active). In addition, the growth with ACHN renal is -93% (active) and -98.4% (active); in the assay on HL-60(TB) leukemia, -61.8% (active) and -23.6% (active).

In the case of `NC1CCc2cc(O)c(O)cc2C1` (stereo not given), the growth in the assay on NCI-H226 lung was 90.7%; in the assay on NCI-H322M lung it was 98.6%; in the assay with HOP-62 NSCLC, 100%; with NCI-H460 lung it was 87%; in the assay with A549/ATCC NSCLC it was 82.3%; with COLO 205 colon, 80.7%. Moreover, the growth with DU-145 prostate is 94.3%; with SF-268 CNS it was 104%; in the assay with SF-295 CNS it was 95%; in the assay with SF-539 CNS, 94.8%; in the assay on HCT-15 colon it was 41.8%; with HT29 colon it was 39.7%. For the same compound, the growth in the assay with SNB-75 CNS was 82.6%; with SNB-19 CNS, 98%; with U251 CNS it was 79.6%; in the assay with PC-3 prostate it was 76.1%; with EKVX NSCLC it was 93.9%; in the assay on UO-31 renal, 85.1%. Further, the growth was 96.9% in the assay on ACHN renal and 32.9% in the assay with HL-60(TB) leukemia.

For the compound `C[C@@H]1C[C@H]2C(=O)O[C@@H](C)C(NC(=O)[C@H](Cc3cc(F)cc(F)c3)NC(=O)Nc3ccc(OS(=O)(=O)F)cc3)C(=O)N3CCC[C@H]3C(=O)N3CCO[C@H](C)[C@H]3C(=O)N[C@@H](CO)C(=O)N2C1` (stereo not given in full), the growth in the assay on NCI-H226 lung is -3.99% (active); in the assay on NCI-H322M lung, 54%; in the assay with HOP-62 NSCLC it was 33%; in the assay on NCI-H460 lung it was 17%; in the assay on A549/ATCC NSCLC, 31%; in the assay on COLO 205 colon, -19.1% (active). Moreover, the growth in the assay with DU-145 prostate is 28%; in the assay on SF-268 CNS, 33.2%; with SF-295 CNS, 11.4%; with SF-539 CNS, 39.5%; with HCT-15 colon, 82.9%; with HT29 colon, 34.6%. Besides, the growth is 34.4% in the assay with SNB-75 CNS; 24.2% in the assay with SNB-19 CNS; 29.6% with U251 CNS; 19.9% in the assay on PC-3 prostate; 34% in the assay with EKVX NSCLC; 88.7% in the assay with UO-31 renal. The growth with ACHN renal was 93.5%; in the assay on HL-60(TB) leukemia it was 13.3%.

For `Cc1ccc(CNc2nc3ccc(OC/C(=C/F)CN)cc3o2)cn1`, the growth in the assay on NCI-H226 lung was 90.3%; in the assay on NCI-H322M lung, 105%; in the assay on HOP-62 NSCLC, 72.9%; with NCI-H460 lung it was 93.7%; in the assay with A549/ATCC NSCLC it was 95.6%; in the assay with COLO 205 colon, 111%. Further, the growth is 88.4% in the assay on DU-145 prostate; 89.8% in the assay with SF-268 CNS; 99.9% with SF-295 CNS; 94.9% in the assay with SF-539 CNS; 112% with HCT-15 colon; 112% in the assay on HT29 colon. The growth is 55.5% with SNB-75 CNS; 98.8% in the assay on SNB-19 CNS; 110% in the assay with U251 CNS; 98.3% with PC-3 prostate; 61.7% in the assay with EKVX NSCLC; 58.4% in the assay on UO-31 renal. In addition, the figures for the growth with ACHN renal and in the assay with HL-60(TB) leukemia were 99% and 141%, respectively.
